Measured values as given in PubChem BioAssay (Tox21).
Records with an inconclusive call do not appear. The source made the active and inactive calls. The call rests on the fitted dose curve.

system: not listed separately; assay: Nuclear factor erythroid 2-related factor 2/antioxidant responsive element (Nrf2/ARE) small molecule agonists: luciferase reporter gene qHTS assay in human keratinocytes (AID 1919969); conditions: KeratinoSens HaCaT ARE-luciferase, luminescence, 24 h; series mostly up to 92.4 µM; activity, positive = activation: at the top concentration; further: potency means the concentration at half of the fitted maximal effect
Further: nearly all actives have a fitted effect of over 35% in size.
On the % scale 0 is the no-effect control and ±100 the full control effect.

SMILES	activity, positive = activation	Potency
CC(C)NCCCC1(C(N)=O)c2ccccc2-c2ccccc21	-2.99% [at 42.5 µM] (inactive)	–
CC(C(=O)O)c1cccc(Oc2ccccc2)c1 (stereo not given)	-0.181% [at 42.5 µM] (inactive)	–
CC(C)=CCC[C@@](C)(O)[C@H]1CC=C(C)CC1	8.65% [at 42.5 µM] (inactive)	–
O=C(O)C[C@H](O)C[C@H](O)/C=C/c1c(C2CC2)nc2ccccc2c1-c1ccc(F)cc1	-21.1% [at 19 µM] (inactive)	–
O=P(O)(O)OCC(O)CO (stereo not given)	-2.61% [at 42.5 µM] (inactive)	–
COC(=O)[C@H]1[C@H]2C[C@@H]3c4[nH]c5cc(OC)ccc5c4CCN3C[C@H]2C[C@@H](OC(=O)COc2ccc(OC)cc2)[C@@H]1OC	3.39% [at 42.5 µM] (inactive)	–
Cc1ccc2c(Cl)cc(Cl)c(O)c2n1	7.54% [at 42.5 µM] (inactive)	–
CCC(=O)OC(=O)CC	–	27.1 µM (active)
O=C1c2ccccc2C(=O)N1CO	-3.88% (inactive)	–
C[N+]12CCC(CC1)C(OC(=O)C(O)(c1ccccc1)c1ccccc1)C2 (stereo not given)	3.09% [at 42.5 µM] (inactive)	–
Cc1cccc([N+](=O)[O-])c1C(=O)O	-6.15% (inactive)	–
Nc1nc2c(ncn2COCCO)c(=O)[nH]1	0.678% [at 42.5 µM] (inactive)	–
C[N+]1(CC2COC(c3ccccc3)(c3ccccc3)O2)CCCCC1 (stereo not given)	-7.02% [at 19 µM] (inactive)	–
Cc1ncc(CO)c(C=O)c1O	-0.258% [at 42.5 µM] (inactive)	–
CC(C)c1ccc(C#N)cc1	-1.25% (inactive)	–
CN(C)CCN1CCOCC1	-0.172% (inactive)	–
CCOC(=O)[C@H](C)O	1.61% (inactive)	–
CO[C@@]1(NC(=O)CSCC#N)C(=O)N2C(C(=O)O)=C(CSc3nnnn3C)CS[C@@H]21	5.25% [at 42.5 µM] (inactive)	–
O=C(Nc1ccccc1)Nc1ccccc1	18.7% (inactive)	–
O=C(O)c1ccc[n+]([O-])c1	0.71% [at 42.5 µM] (inactive)	–

SMILES	activity, positive = activation	Potency
NC(Cc1ccc(Cl)cc1)C(=O)O (stereo not given)	-1.51% [at 0.349 µM] (inactive)	–
CCCCCCCCCCc1ccccc1	-0.373% (inactive)	–
Cc1ccccc1N1C(=O)c2cc(S(N)(=O)=O)c(Cl)cc2NC1C (stereo not given)	-12.8% [at 42.5 µM] (inactive)	–
NC1CCN(c2nc3c(cc2F)c(=O)c(C(=O)O)cn3-c2ccc(F)cc2F)C1 (stereo not given)	-8.15% [at 42.5 µM] (inactive)	–
CCOc1cc([N+](=O)[O-])c(OCC)cc1N1CCOCC1	-10.4% (inactive)	–
CO[C@@H]1[C@H](OC(=O)/C=C/C=C/C=C/C=C/C(=O)O)CC[C@]2(CO2)[C@H]1[C@@]1(C)O[C@@H]1CC=C(C)C	–	61.1 µM (active)
CN1C(=O)OC(C)(C)C1=O	-3.58% (inactive)	–
FC(F)(F)c1ccc(Cl)cc1Cl	-0.956% (inactive)	–
O=C(CCC1CCN(Cc2ccccc2)CC1)c1ccc2c(c1)NCCCC2	-1.48% [at 42.5 µM] (inactive)	–
Cn1c(=O)[nH]c2ncn(C)c2c1=O	0.393% (inactive)	–
Nc1nc(Cl)nc2c1ncn2[C@@H]1O[C@H](CO)[C@@H](O)[C@@H]1F	0.403% [at 42.5 µM] (inactive)	–
CC(C)(C)C1=CC(=O)C(C(C)(C)C)=CC1=O	–	26.6 µM (active)
Cc1c(C(=O)NCCO)[n+](=O)c2ccccc2n1[O-]	0.411% [at 42.5 µM] (inactive)	–
C=CC(C)(CCC=C(C)C)OC(=O)C(C)C (stereo not given)	1.34% (inactive)	–
CN1Cc2cc(C(=O)N3CCC(C4CCNCC4)CC3)ccc2N[C@@H](CC(=O)O)C1=O	-8.17% [at 42.5 µM] (inactive)	–
[O-][n+]1cccc(CO)c1	1.19% [at 42.5 µM] (inactive)	–
Cc1cc(C(=O)O)ccc1[N+](=O)[O-]	3.41% (inactive)	–
CC(C)=CCC/C(C)=C/C=N/O	5.19% (inactive)	–
CC(=O)c1c(C)cc(C(C)(C)C)cc1C	3.76% (inactive)	–
O=S1(=O)c2cccc3cccc(c23)N1CCCN1CCN(c2ccc(F)cc2)CC1	-6.02% [at 42.5 µM] (inactive)	–

target: Gonadotropin-releasing hormone receptor (Homo sapiens) (UniProt P30968); assay: Human gonadotropin-releasing hormone receptor (GnRHR) small molecule agonists, calcium flux assay in GnRHR-HEK293 cells (AID 1920063); conditions: calcium flux fluorescence, agonist mode; series mostly up to 57.6 µM; activity change: at the top concentration
Sequence (P30968 whole entry, looked up): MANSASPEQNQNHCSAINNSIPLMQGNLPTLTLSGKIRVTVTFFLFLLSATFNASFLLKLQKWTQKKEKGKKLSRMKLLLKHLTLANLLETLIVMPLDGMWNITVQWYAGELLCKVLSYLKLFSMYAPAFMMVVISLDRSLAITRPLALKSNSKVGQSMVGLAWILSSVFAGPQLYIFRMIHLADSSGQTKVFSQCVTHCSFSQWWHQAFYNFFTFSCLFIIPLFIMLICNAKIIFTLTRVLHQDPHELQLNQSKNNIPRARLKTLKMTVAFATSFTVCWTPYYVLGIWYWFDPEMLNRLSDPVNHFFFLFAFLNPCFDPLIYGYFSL
Summary of the method: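 Tox21-format agonist screen using human GnRHR-expressing HEK293 cells and a fluorescent calcium dye; kinetic 3-min fluorescence reading after compound addition, 15-point concentration series run in triplicate.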

SMILES	activity change
CC(C)NCCCC1(C(N)=O)c2ccccc2-c2ccccc21	0.663% [at 26.4 µM, hits give high values] (inactive)
CC(C(=O)O)c1cccc(Oc2ccccc2)c1 (stereo not given)	0.687% [at 26.4 µM, hits give high values] (inactive)
CC(C)=CCC[C@@](C)(O)[C@H]1CC=C(C)CC1	14.1% [at 26.4 µM, hits give high values] (inactive)
O=C(O)C[C@H](O)C[C@H](O)/C=C/c1c(C2CC2)nc2ccccc2c1-c1ccc(F)cc1	-1.52% [at 11.8 µM, hits give high values] (inactive)
O=P(O)(O)OCC(O)CO (stereo not given)	0.449% [at 26.4 µM, hits give high values] (inactive)
COC(=O)[C@H]1[C@H]2C[C@@H]3c4[nH]c5cc(OC)ccc5c4CCN3C[C@H]2C[C@@H](OC(=O)COc2ccc(OC)cc2)[C@@H]1OC	7.04% [at 26.4 µM, hits give high values] (inactive)
Cc1ccc2c(Cl)cc(Cl)c(O)c2n1	-1.13% [at 26.4 µM, hits give high values] (inactive)
CCC(=O)OC(=O)CC	-0.605% (inactive)
O=C1c2ccccc2C(=O)N1CO	-1.45% (inactive)
C[N+]12CCC(CC1)C(OC(=O)C(O)(c1ccccc1)c1ccccc1)C2 (stereo not given)	-2.15% [at 26.4 µM, hits give high values] (inactive)
Cc1cccc([N+](=O)[O-])c1C(=O)O	-1.59% (inactive)
Nc1nc2c(ncn2COCCO)c(=O)[nH]1	-0.0297% [at 26.4 µM, hits give high values] (inactive)
C[N+]1(CC2COC(c3ccccc3)(c3ccccc3)O2)CCCCC1 (stereo not given)	-0.634% [at 11.8 µM, hits give high values] (inactive)
Cc1ncc(CO)c(C=O)c1O	-1.57% [at 26.4 µM, hits give high values] (inactive)
CC(C)c1ccc(C#N)cc1	-0.133% (inactive)
CN(C)CCN1CCOCC1	0.123% (inactive)
CCOC(=O)[C@H](C)O	-0.0838% (inactive)
CO[C@@]1(NC(=O)CSCC#N)C(=O)N2C(C(=O)O)=C(CSc3nnnn3C)CS[C@@H]21	-0.386% [at 26.4 µM, hits give high values] (inactive)
O=C(Nc1ccccc1)Nc1ccccc1	2.21% (inactive)
O=C(O)c1ccc[n+]([O-])c1	-1.09% [at 26.4 µM, hits give high values] (inactive)

SMILES	activity change
NC(Cc1ccc(Cl)cc1)C(=O)O (stereo not given)	-0.23% [at 0.217 µM, hits give high values] (inactive)
CCCCCCCCCCc1ccccc1	-0.563% (inactive)
Cc1ccccc1N1C(=O)c2cc(S(N)(=O)=O)c(Cl)cc2NC1C (stereo not given)	0.0563% [at 26.4 µM, hits give high values] (inactive)
NC1CCN(c2nc3c(cc2F)c(=O)c(C(=O)O)cn3-c2ccc(F)cc2F)C1 (stereo not given)	-1.38% [at 26.4 µM, hits give high values] (inactive)
CCOc1cc([N+](=O)[O-])c(OCC)cc1N1CCOCC1	-1.34% (inactive)
CO[C@@H]1[C@H](OC(=O)/C=C/C=C/C=C/C=C/C(=O)O)CC[C@]2(CO2)[C@H]1[C@@]1(C)O[C@@H]1CC=C(C)C	2.16% (inactive)
CN1C(=O)OC(C)(C)C1=O	0.577% (inactive)
FC(F)(F)c1ccc(Cl)cc1Cl	0.2% (inactive)
O=C(CCC1CCN(Cc2ccccc2)CC1)c1ccc2c(c1)NCCCC2	2.03% [at 26.4 µM, hits give high values] (inactive)
Cn1c(=O)[nH]c2ncn(C)c2c1=O	-0.432% (inactive)
Nc1nc(Cl)nc2c1ncn2[C@@H]1O[C@H](CO)[C@@H](O)[C@@H]1F	0.795% [at 26.4 µM, hits give high values] (inactive)
CC(C)(C)C1=CC(=O)C(C(C)(C)C)=CC1=O	1.37% [at 26.4 µM, hits give high values] (inactive)
Cc1c(C(=O)NCCO)[n+](=O)c2ccccc2n1[O-]	0.0474% [at 26.4 µM, hits give high values] (inactive)
C=CC(C)(CCC=C(C)C)OC(=O)C(C)C (stereo not given)	0.255% (inactive)
CN1Cc2cc(C(=O)N3CCC(C4CCNCC4)CC3)ccc2N[C@@H](CC(=O)O)C1=O	1.7% [at 26.4 µM, hits give high values] (inactive)
[O-][n+]1cccc(CO)c1	0.11% [at 26.4 µM, hits give high values] (inactive)
Cc1cc(C(=O)O)ccc1[N+](=O)[O-]	-0.0434% (inactive)
CC(C)=CCC/C(C)=C/C=N/O	-0.205% (inactive)
CC(=O)c1c(C)cc(C(C)(C)C)cc1C	3.89% (inactive)
O=S1(=O)c2cccc3cccc(c23)N1CCCN1CCN(c2ccc(F)cc2)CC1	1.09% [at 26.4 µM, hits give high values] (inactive)
